{"source": "a collection of fitness landscapes (doi:10.1126/science.1257360)", "parents": {"B1": {"name": "PhoQ; a variant is named by its letters at X, in order, P23837 (parent)", "chain": "MKKLLRLFFPLSLRVRFLLATAAVVLVLSLAYGMVALIGYSVSFDKTTFRLLRGESNLFYTLAKWENNKLHVELPENIDKQSPTMTLIYDENGQLLWAQRDVPWLMKMIQPDWLKSNGFHEIEADVNDTSLLLSGDHSIQQQLQEVREDDDDAEMTHSVAVNVYPATSRMPKLTIVVVDTIPVELKSSYMVWSWFIYVLSANLLLVIPLLWVAAWWSLRPIEALAKEVRELEEHNRELLNPATTRELTSLVRNLNRLLKSERERYDKYRTTLTDLTHSLKTPLXXLQXXLRSLRSEKMSVSDAEPVMLEQISRISQQIGYYLHRASMRGGTLLSRELHPVAPLLDNLTSALNKVYQRKGVNISLDISPEISFVGEQNDFVEVMGNVLDNACKYCLEFVEISARQTDEHLYIVVEDDGPGIPLSKREVIFDRGQRVDTLRPGQGVGLAVAREITEQYEGKIVAGESMLGGARMEVIFGRQHSAPKDE"}}, "note": "Over roughly 140,000 sequences, “enrichment ratio after two sorts for PhoP signalling” has its median near 0; the highest 2% begin near 11. This is one part of a sample in which the highest values are shown more often than they occur.", "data": [{"variants_of": "B1", "assay": "enrichment ratio after two sorts for PhoP signalling (ratio (wild type AVST 3.29)); higher = more functional", "settings": "with PhoP (E. coli)", "values": [{"variant": "ITAF", "enrichment ratio": "≤ 0.25"}, {"variant": "NAMN", "enrichment ratio": "≤ 0.25"}, {"variant": "TAMN", "enrichment ratio": 59.7}, {"variant": "TAVG", "enrichment ratio": "≤ 0.25"}, {"variant": "TAMG", "enrichment ratio": 17.2}, {"variant": "TATV", "enrichment ratio": 13.6}, {"variant": "YATV", "enrichment ratio": "≤ 0.25"}, {"variant": "YANV", "enrichment ratio": "≤ 0.25"}, {"variant": "KAMN", "enrichment ratio": "≤ 0.25"}, {"variant": "KANV", "enrichment ratio": "≤ 0.25"}, {"variant": "TANV", "enrichment ratio": 17.9}, {"variant": "TAVC", "enrichment ratio": 1.35}, {"variant": "KATV", "enrichment ratio": "≤ 0.25"}, {"variant": "YFEP", "enrichment ratio": "≤ 0.25"}, {"variant": "NMRI", "enrichment ratio": "≤ 0.25"}, {"variant": "YHGP", "enrichment ratio": "≤ 0.25"}, {"variant": "TWHF", "enrichment ratio": "≤ 0.25"}, {"variant": "LTFD", "enrichment ratio": "≤ 0.25"}, {"variant": "HWNR", "enrichment ratio": "≤ 0.25"}, {"variant": "WEAV", "enrichment ratio": "≤ 0.25"}, {"variant": "KAMP", "enrichment ratio": "≤ 0.25"}, {"variant": "WWAY", "enrichment ratio": "≤ 0.25"}, {"variant": "LLHT", "enrichment ratio": "≤ 0.25"}, {"variant": "HMSL", "enrichment ratio": "≤ 0.25"}, {"variant": "PQVE", "enrichment ratio": "≤ 0.25"}, {"variant": "HHWE", "enrichment ratio": "≤ 0.25"}, {"variant": "YAGF", "enrichment ratio": "≤ 0.25"}, {"variant": "TAMV", "enrichment ratio": 14.2}, {"variant": "TAGF", "enrichment ratio": 13.2}, {"variant": "TAMS", "enrichment ratio": 7.61}, {"variant": "TAPV", "enrichment ratio": "≤ 0.25"}, {"variant": "LQQS", "enrichment ratio": "≤ 0.25"}, {"variant": "TAQF", "enrichment ratio": 14}, {"variant": "TAHF", "enrichment ratio": 10.3}, {"variant": "IAGF", "enrichment ratio": "≤ 0.25"}, {"variant": "TAVA", "enrichment ratio": "≤ 0.25"}, {"variant": "TAQS", "enrichment ratio": 14.2}, {"variant": "LQQF", "enrichment ratio": "≤ 0.25"}, {"variant": "KVFQ", "enrichment ratio": "≤ 0.25"}, {"variant": "TFVR", "enrichment ratio": "≤ 0.25"}, {"variant": "QGQK", "enrichment ratio": "≤ 0.25"}, {"variant": "PHIC", "enrichment ratio": "≤ 0.25"}, {"variant": "NSGR", "enrichment ratio": "≤ 0.25"}, {"variant": "SWSS", "enrichment ratio": "≤ 0.25"}, {"variant": "AQVW", "enrichment ratio": "≤ 0.25"}, {"variant": "THPY", "enrichment ratio": "≤ 0.25"}, {"variant": "TAAF", "enrichment ratio": 18.4}, {"variant": "TAWI", "enrichment ratio": 10.7}, {"variant": "KAAF", "enrichment ratio": "≤ 0.25"}, {"variant": "TAWV", "enrichment ratio": 12.8}, {"variant": "IAMF", "enrichment ratio": "≤ 0.25"}, {"variant": "YAMF", "enrichment ratio": "≤ 0.25"}, {"variant": "TAVK", "enrichment ratio": "≤ 0.25"}, {"variant": "TAMF", "enrichment ratio": 19.6}, {"variant": "NAAF", "enrichment ratio": "≤ 0.25"}, {"variant": "DPRG", "enrichment ratio": "≤ 0.25"}, {"variant": "GCCQ", "enrichment ratio": 8.03}, {"variant": "NNVY", "enrichment ratio": "≤ 0.25"}, {"variant": "MPPF", "enrichment ratio": "≤ 0.25"}, {"variant": "QTGS", "enrichment ratio": 0.628}, {"variant": "SDDV", "enrichment ratio": 0.265}, {"variant": "WLTS", "enrichment ratio": "≤ 0.25"}, {"variant": "AVDH", "enrichment ratio": "≤ 0.25"}, {"variant": "AVTG", "enrichment ratio": 11.3}, {"variant": "AVMG", "enrichment ratio": 2.13}, {"variant": "AVVG", "enrichment ratio": 11.2}, {"variant": "AVCA", "enrichment ratio": 6.97}, {"variant": "AVSI", "enrichment ratio": 13.1}, {"variant": "HSNG", "enrichment ratio": "≤ 0.25"}, {"variant": "ERPM", "enrichment ratio": "≤ 0.25"}, {"variant": "QHPH", "enrichment ratio": "≤ 0.25"}, {"variant": "QLDN", "enrichment ratio": "≤ 0.25"}, {"variant": "LNHC", "enrichment ratio": "≤ 0.25"}, {"variant": "QLWM", "enrichment ratio": 12.6}, {"variant": "QLCK", "enrichment ratio": "≤ 0.25"}, {"variant": "QVDS", "enrichment ratio": 1.54}, {"variant": "QVDN", "enrichment ratio": 11.3}, {"variant": "LVHC", "enrichment ratio": 15}, {"variant": "LPHC", "enrichment ratio": "≤ 0.25"}, {"variant": "QVDY", "enrichment ratio": 11.3}, {"variant": "FVDN", "enrichment ratio": "≤ 0.25"}, {"variant": "QLNM", "enrichment ratio": "≤ 0.25"}, {"variant": "TVDY", "enrichment ratio": "≤ 0.25"}, {"variant": "LLFG", "enrichment ratio": "≤ 0.25"}]}]}
